Assay results from article PMC7819943, “Rice protein-binding microarrays: a tool to detect cis-acting elements near promoter regions in rice”.
Over roughly 39,000 sequences, “fluorescence intensity (a.u.)” has its median near 4,300; the highest 2% begin near 39,000. For the sample, the highest values were picked, then their nearest neighbours and some sequences at random.

Target: T1, OsSMF1 (Oryza sativa, UniProt Q6ZLB0 1-436)
T1 sequence: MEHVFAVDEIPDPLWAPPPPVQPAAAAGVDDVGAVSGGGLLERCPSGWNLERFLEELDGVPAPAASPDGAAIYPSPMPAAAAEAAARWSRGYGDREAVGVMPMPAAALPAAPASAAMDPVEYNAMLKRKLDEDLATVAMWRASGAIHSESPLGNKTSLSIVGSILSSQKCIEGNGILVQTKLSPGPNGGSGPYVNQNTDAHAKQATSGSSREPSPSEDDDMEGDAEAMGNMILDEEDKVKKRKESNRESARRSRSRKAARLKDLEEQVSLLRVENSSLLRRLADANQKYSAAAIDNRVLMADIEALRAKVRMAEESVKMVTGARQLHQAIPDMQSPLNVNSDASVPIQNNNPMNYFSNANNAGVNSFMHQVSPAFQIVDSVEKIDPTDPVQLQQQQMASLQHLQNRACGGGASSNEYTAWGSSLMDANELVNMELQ
Assay: protein-binding microarray (RPBM); PBS, 2% BSA, 51.3 ng/ul salmon testes DNA, 50 uM zinc acetate, 200 nM TF, 25 C, 1 h; high values mean tight binding
Details: protein: recombinant; tags: N-terminal polyhistidine and DsRed monomer fusion (pET32a); chain copies: 2; label: CyDye5-dUTP incorporated in the synthesized complementary strand; 3' TTTTT single-stranded linker to array surface; dsDNA, one strand shown
Method in brief: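 Binding signal is reported as fluorescence intensity per feature (arbitrary units) from an Axon 4000B scanner. Incubation used 200 nM of each Ni–NTA-purified, N-terminally polyhistidine- and DsRed-fused transcription factor from E. coli BL21-CodonPlus on a double-stranded custom Agilent array for 1 h at 25 °C, with 50 µM zinc acetate in the buffer, followed by washing.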

| Sequence | binding signal |
| --- | --- |
| TTCGCGCGCCACCTCCTCGCGCTCGCCTGCTTCTTCTCCCCGGAGTCACCTAGTGCAG | 3380 fluorescence intensity (a.u.) |
| TCCCAATTGACTAGAGGATGCTTCAGAGATGAAAACATGGCGGAGTCACCTAGTGCAG | 3190 fluorescence intensity (a.u.) |
| GGGCCAAATTTTATCGAGAAGATTAGACACGAGTATGGGCCGGAGTCACCTAGTGCAG | 47600 fluorescence intensity (a.u.) |
| TCCCCAAGTCAGTCAATGCCATCACTGTCATCTGCTCTCACGGAGTCACCTAGTGCAG | 3200 fluorescence intensity (a.u.) |
| ACCTGTTGTACTTAGTTACGGCGACACGTTTGCATCAGGCCGGAGTCACCTAGTGCAG | 6860 fluorescence intensity (a.u.) |
| AAGAGGATCGCAATCGTGAAAACTTCGCAAGTGTTCAGAACGGAGTCACCTAGTGCAG | 59100 fluorescence intensity (a.u.) |
| CATCAAACAACCAGTTTCTTAGGATGTCTTTTAACCGTGACGGAGTCACCTAGTGCAG | 23200 fluorescence intensity (a.u.) |
| ACAGGCGAGGGTGGAACCCCGCGTGGCGAGAGCGTTGCGGCGGAGTCACCTAGTGCAG | 4270 fluorescence intensity (a.u.) |
| CGCTGGTGAAGTGGTGATGCGCCTAATCGTTTTCTTCGCGCGGAGTCACCTAGTGCAG | 3260 fluorescence intensity (a.u.) |
| TTAGTATTTAAAATTTAAAAGCAAAGTCATTCTCCTTCTACGGAGTCACCTAGTGCAG | 8610 fluorescence intensity (a.u.) |
| TTATAACACAAAACACATATGAAGCGCACTCTACCACGCACGGAGTCACCTAGTGCAG | 32200 fluorescence intensity (a.u.) |
| TACTTTCAACTCTAACTTGAAAACTTTCAACTTTGACTTGCGGAGTCACCTAGTGCAG | 3860 fluorescence intensity (a.u.) |
| GACGTTAGTGATCAGCTGGGTTAATTAATTACGTGGCTAACGGAGTCACCTAGTGCAG | 7210 fluorescence intensity (a.u.) |
| AAATACATCCAAGAACACAATATATTCCAATATTTTGTCACGGAGTCACCTAGTGCAG | 34500 fluorescence intensity (a.u.) |
| TTTTAATCCGAGTTTCAGACCACGATGGCCATTTGTTTCGCGGAGTCACCTAGTGCAG | 3460 fluorescence intensity (a.u.) |
| CACGAGTGCCTCTCCGTCATGCTCCACGACAGCTGCAGCCCGGAGTCACCTAGTGCAG | 4760 fluorescence intensity (a.u.) |
| CATCGAGAGGCTCCCGAGCATGGCCGAGATCGCCGAGGAGCGGAGTCACCTAGTGCAG | 3500 fluorescence intensity (a.u.) |
| CGTGCATCCGCTTGTGCTGCCACTTCGACAGCCCGCCCGGCGGAGTCACCTAGTGCAG | 3570 fluorescence intensity (a.u.) |
| TCCTTCCATACTGTATAAATACTTTGAAATTCTAATATAGCGGAGTCACCTAGTGCAG | 44200 fluorescence intensity (a.u.) |
| AGATCAGCAAGCGAACTGAATTTAATCAAATGTACTAGTACGGAGTCACCTAGTGCAG | 23000 fluorescence intensity (a.u.) |
| TCGAGCCGGTAGATGTCTCAGCTAGTGCTTTATCTGTTCGCGGAGTCACCTAGTGCAG | 3180 fluorescence intensity (a.u.) |

| Sequence | binding signal |
| --- | --- |
| ATTTGATAAATGGGATGCCACGTGTACACCACGTCAACAGCGGAGTCACCTAGTGCAG | 31000 fluorescence intensity (a.u.) |
| ATACACACATATCCGCGCCATTATAAATTTGACAGCATTTCGGAGTCACCTAGTGCAG | 3440 fluorescence intensity (a.u.) |
| CCACGCTATCCCATGCGATTCGAGAAGGTTCCACACACACCGGAGTCACCTAGTGCAG | 41300 fluorescence intensity (a.u.) |
| TATTCTGATTGGAACTTATGAGTCTTGAATTCTTGATTCTCGGAGTCACCTAGTGCAG | 29700 fluorescence intensity (a.u.) |
| AATGTTTGGGTTCGAATTTAGTGGGTGGGTTTGGAGTTTGCGGAGTCACCTAGTGCAG | 4670 fluorescence intensity (a.u.) |
| CATATCCTCAAGTAGAATTCAAATCCAGTCACATTGCCACCGGAGTCACCTAGTGCAG | 4130 fluorescence intensity (a.u.) |
| GAGCAGGAGGAGCTGAGCGACTCCGAGTCGGGCGCCGAGTCGGAGTCACCTAGTGCAG | 40100 fluorescence intensity (a.u.) |
| TGGGGCCCACATCCCGCACCACTCGGATTCGGATTTCCTCCGGAGTCACCTAGTGCAG | 52200 fluorescence intensity (a.u.) |
| TCTCCCTCTACCTCGACGTCATCAACCTCTTCCTCTCCCTCGGAGTCACCTAGTGCAG | 11000 fluorescence intensity (a.u.) |
| AATTCTAGGTCCAGCACTGTGCTTACCTGTATAGAAGCCTCGGAGTCACCTAGTGCAG | 3200 fluorescence intensity (a.u.) |
| GTGTGCCGCCGCCGCTGACTCCGGAGGGAGAGGACGAGCTCGGAGTCACCTAGTGCAG | 3320 fluorescence intensity (a.u.) |
| AAAATAAAATTTATTAATAATATTTTATCTATATTTACGACGGAGTCACCTAGTGCAG | 30400 fluorescence intensity (a.u.) |
| ATTCATATATATATATACACACACACTTACTTTGTATATGCGGAGTCACCTAGTGCAG | 3190 fluorescence intensity (a.u.) |
| CACCGCTACCTACGTTGTCGCCACCCACGTCAATAATCCTCGGAGTCACCTAGTGCAG | 6310 fluorescence intensity (a.u.) |
| TTCTTCTTCTATTCCACGTCCACGTGTATGGCCAGGAGTTCGGAGTCACCTAGTGCAG | 16100 fluorescence intensity (a.u.) |
| CATGCGATACTACCCCAACGGCCTCGACGACGGCTGCGCCCGGAGTCACCTAGTGCAG | 26900 fluorescence intensity (a.u.) |
| TTTGTACTCATTTTATTACAACATGAACAAACCCTTCTTTCGGAGTCACCTAGTGCAG | 3500 fluorescence intensity (a.u.) |
| GTGCCTGACAATCCTACAGGTGAAATCAACCCCTTTCATCCGGAGTCACCTAGTGCAG | 40800 fluorescence intensity (a.u.) |
| GCCCAAAGAAAGAAGGAGGTGGACACGTGGGAGATCTGCGCGGAGTCACCTAGTGCAG | 11200 fluorescence intensity (a.u.) |
| ATATTATATTAAATTTGTAGTTTTACGATAATATGGTAAACGGAGTCACCTAGTGCAG | 25400 fluorescence intensity (a.u.) |
| AATGGATCTAGACTATATCTATCTAGATTCATTAGTATCACGGAGTCACCTAGTGCAG | 45400 fluorescence intensity (a.u.) |
